PL synth Enamine – animal cell phospholipid biosynthesis inhibition, Enamine screen; ZR-82 CHO cells, pyrene fatty acid UV survival, CellTiter Blue; peroxisome-deficient CHO-K1 mutant line; plus DGAT-1, DGAT-2 and ACAT inhibitors; calls only at 10 µM; 20,000 compounds, 0.4% hits; AID 1347385;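 active = cell survival signal 2 SD away from solvent-only control wells, confirmed on one or two retests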;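 also: 3 h compound exposure then viability read about one day after UV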
An asterisk follows results filed as active; i = inactive; + = active, no number. This is one part of a sample in which hits are shown more often than they occur.

SMILES	PL synth Enamine
CC1(C)C2CC=C(/C=N/NC(=S)Nc3cccnc3)C1C2 (stereo not given)	i
C(=N\N1CCN(C(c2ccccc2)c2ccccc2)CC1)/c1c(-c2ccccc2)nc2ccccn12	i
C=CCNC(=S)N/N=C1\CCS(=O)(=O)c2ccccc21	i
Cc1cc(C)n2cc(CSc3nc4cc(Cl)ccc4s3)nc2n1	i
O=C(c1ccccc1)C(Sc1nnc(-c2ccc3c(c2)OCO3)o1)c1ccccc1 (stereo not given)	+
CC1(C)C2CC=C(/C=N/NC(=S)NC3CCCCC3)C1C2 (stereo not given)	+
CCn1c2ccccc2c2cc(P(=Nc3cccc4ccccc34)(N3CCCC3)C(C)(C)C)ccc21 (stereo not given)	i
CCc1nnc(NC(=O)CCCN2C(=O)NC(C)(C)C2=O)s1	i
O=[N+]([O-])c1ccc(N2CCN(CCO)CC2)cc1SCCO	i
O=C1Nc2ccccc2/C1=N\N=C\C1=C(N2CCOCC2)C(=C\c2ccccc2)/CC1	+
Cc1nc(CNCC23CC4CC(CC(C4)C2)C3)cs1	i
CC(NS(=O)(=O)c1ccc(F)c(F)c1)C12CC3CC(CC(C3)C1)C2 (stereo not given)	i
Oc1ccc2ccccc2c1N=Nc1ncn[nH]1	i
O=C([C@@H]1CCCN1C(=O)c1cccs1)N1CCN(S(=O)(=O)c2ccc(Cl)s2)CC1	i
COc1ccc(S(=O)(=O)N2CCOCC2)cc1NS(=O)(=O)c1ccc2c(c1)OCCO2	i
Clc1ccc(NN=C2c3ccccc3-c3ccccc32)cc1	i
S=C(NNc1ccnc2cc(Cl)ccc12)NC1CCCCC1	i
C=CCn1c(-c2ccccc2)nn(CN2CCN(Cc3ccccc3)CC2)c1=S	i
Oc1ccc2cc(Br)ccc2c1CN(Cc1ccncc1)C1CC1	i
O=S1(=O)CC/C(=N/Nc2ccc(Cl)cc2)c2cc(F)ccc21	+
Cc1nc(N2CCOCC2)c2c3c(sc2n1)CCCC3	i
FC(F)Sc1ccc(NC(=S)NC2CCC(NC(=S)Nc3ccc(SC(F)F)cc3)CC2)cc1 (stereo not given)	i
CN(C)c1ccc(N=Nc2ccccc2Cl)cc1	+
CCCCCn1c(C)cc(=O)[nH]c1=O	i
CCOC(=O)c1c(C)[nH]c(C(=O)COC(=O)c2ccc(C)s2)c1C	i
SMILES	PL synth Enamine
Nc1ncc(Cc2ccc(F)cc2)s1	i
c1ccc(-c2nnc(OCc3cccc4ccccc34)c3ccccc23)cc1	i
CN=c1scc(-c2ccc(Br)cc2)n1/N=C/c1ccccc1F	i
O=C(NC(=S)NC1CCS(=O)(=O)C1)C12CC3CC(CC(C3)C1)C2 (stereo not given)	i
c1ccc2c(c1)CC/C(=N\Nc1nc3ccccc3s1)C2	i
Fc1cccc(F)c1/C=N/n1c(-c2cc3ccccc3o2)csc1=NCCc1ccccc1	+
Cc1nn(-c2ccccc2)c(C)c1P(=Nc1cc(Cl)ccc1Cl)(N1CCCC1)C(C)(C)C (stereo not given)	i
O=[N+]([O-])c1ccc2[nH]c(O)c(N=Nc3ccc(Cl)c(Cl)c3)c2c1	i
C(=Nc1nc2ccccc2nc1N1CCOCC1)N1CCN(C(c2ccccc2)c2ccccc2)CC1	i
FC(F)(F)c1cc(-c2ccccc2)nc2oc3ccccc3c12	i
CCOC(=O)c1c(C)[nH]c(N=Nc2ccc3c(c2)OCO3)c1C	+
C=C(C)CNC(=S)N/N=C/C1=CCC2CC1C2(C)C (stereo not given)	i
O=C1Nc2ccc(Br)cc2C1(O)C(F)(F)F (stereo not given)	i
Cc1cc(C(=O)OCC(=O)c2cc(C)n(C(C)C)c2C)on1	i
O=S(=O)(Nc1ccc(-n2cnnn2)cc1)c1ccc(OC(F)(F)F)cc1	i
O=C(O)c1c(NC(=O)C2CCCC2)sc2c1CCC2	i
C(=N\N(c1ccccc1)c1ccccc1)/c1cn(-c2ccccc2)nc1-c1cc2ccccc2o1	i
CN1/C(=C2\C=NN(c3ccccc3)P2(=O)Nc2ccc([N+](=O)[O-])cc2)C(C)(C)c2ccccc21 (stereo not given)	+
Brc1cnc2nc(-c3ccccc3)c(-c3ccccc3)nc2c1	i
c1ccc2c(N=Nc3c4[nH]c5ccccc5nc-4c4ccccc34)cccc2c1	i
c1ccc(C2C3=C(CCCC3)Nc3nc4ccccc4n32)cc1 (stereo not given)	i
CC(C)NC(=S)N/N=C1\CCCCC1C1CCCCC1 (stereo not given)	+
Cc1cccn2c(=O)cc(CSc3nnc(Cc4cccs4)n3C3CC3)nc12	i
CC(C)N=C1NN=C(c2cc3ccccc3o2)CS1	i
O=C(c1cc2ccccc2oc1=O)N1c2ccccc2Sc2ccccc21	i
SMILES	PL synth Enamine
C(=C(c1nc2ccccc2s1)c1nc2ccccc2s1)c1ccc(-c2ccccc2)cc1	i
S=c1[nH]nc(-c2ccncc2)n1-c1ccc(Cl)cc1	i
Clc1ccc(C2=Nn3cc(-c4ccccc4)nc3SC2)cc1	i
FC(F)n1c(=S)n(C(F)F)c2ccccc21	i
C(=C\c1cn(-c2ccccc2)nc1-c1cc2ccccc2o1)/c1nc2ccccc2s1	+
Cc1cc(C)n2c(SCc3cc(=O)oc4cc(C)c(C)cc34)nnc2n1	i
CCC1(c2ccc(Cl)c(Cl)c2)NC(=S)N(c2ccc(C)c(C)c2)N1 (stereo not given)	i
CC(C)NC(=S)N/N=C/C1=CCC2CC1C2(C)C (stereo not given)	+
O=C(/C=C/c1cccs1)NC1CCCC1	i
Clc1ccc(NN=C2c3ccccc3-c3ccccc32)cc1Cl	i
Oc1c(N=Nc2ccc3c(c2)OCO3)sc2ccccc12	i
O=C1Nc2ccc(Br)cc2C12NNc1ccccc1O2 (stereo not given)	+
FC(F)(F)c1cc(NC(=S)Nc2ccc(Cl)c(Cl)c2)ccc1Cl	+
COc1ccc(OCCn2nnc(-c3ccc(OC)c(OC)c3)n2)cc1	i
Brc1ccc2nc(CSc3nc4ccccc4[nH]3)cn2c1	i
Nc1cc(Cl)c(S(=O)(=O)C(F)(F)F)cc1[N+](=O)[O-]	i
Fc1ccc2c(c1)/C(=N\Nc1nc3ccccc3s1)CCS2	+
Cc1ccc(C(=O)C(C)Sc2nnc(-c3ccc4c(c3)OCO4)o2)cc1C (stereo not given)	i
O=S(=O)(Nc1ccc2c(c1)CCC2)c1ccc(F)cc1	i
Cc1sc2nc(CSCC(=O)C34CC5CC(CC(C5)C3)C4)[nH]c(=O)c2c1C	i
CCOc1ccc(OCC)c(-c2c[n+](=O)c3c(n2[O-])CCCC3)c1	i
CN(C)c1ccc(C=Nc2ccc(N=Cc3ccc(N(C)C)cc3)cc2)cc1	i
CC1CCCC/C1=N\NC(=S)NC1CCCCC1 (stereo not given)	i
CSc1ccccc1N=C/C=C1/N(C)c2ccccc2C1(C)C	i
S=C(NNc1ccnc2cc(Cl)ccc12)Nc1ccc(Cl)cc1Cl	+
